From PubChem BioAssay AID485272 (The Scripps Research Institute Molecular Screening Center, 2010) come the findings set out here.

Out of some 330,000 compounds screened, about 1,300 (0.39%) were called active.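 How the source made its calls: active means percent inhibition above a cutoff equal to the mean of all tested compounds plus 3 SD (cut at about 15% in these data); inactive means the rest.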 For the sample, actives were picked, then their nearest neighbours and some compounds at random.

The assay deals with Protein-arginine deiminase type-4 (Homo sapiens) (UniProt Q9UM07). The assay is described as follows: human PAD4 inhibitors, primary screen, biochemical, fluorescence polarization, 1536-well format (AID 485272).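 Further: 0% = PAD4 with RCA probe and DMSO and 100% = probe without PAD4.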 To be noted: recombinant PAD4, RCA probe fluorescence polarization; at 6.36 µM; hits give high values. On the technique in general: In fluorescence polarisation assays a small probe gives low polarisation when free and higher when bound to something large.
Sequence of Protein-arginine deiminase type-4 (Homo sapiens) (Q9UM07 whole entry, looked up): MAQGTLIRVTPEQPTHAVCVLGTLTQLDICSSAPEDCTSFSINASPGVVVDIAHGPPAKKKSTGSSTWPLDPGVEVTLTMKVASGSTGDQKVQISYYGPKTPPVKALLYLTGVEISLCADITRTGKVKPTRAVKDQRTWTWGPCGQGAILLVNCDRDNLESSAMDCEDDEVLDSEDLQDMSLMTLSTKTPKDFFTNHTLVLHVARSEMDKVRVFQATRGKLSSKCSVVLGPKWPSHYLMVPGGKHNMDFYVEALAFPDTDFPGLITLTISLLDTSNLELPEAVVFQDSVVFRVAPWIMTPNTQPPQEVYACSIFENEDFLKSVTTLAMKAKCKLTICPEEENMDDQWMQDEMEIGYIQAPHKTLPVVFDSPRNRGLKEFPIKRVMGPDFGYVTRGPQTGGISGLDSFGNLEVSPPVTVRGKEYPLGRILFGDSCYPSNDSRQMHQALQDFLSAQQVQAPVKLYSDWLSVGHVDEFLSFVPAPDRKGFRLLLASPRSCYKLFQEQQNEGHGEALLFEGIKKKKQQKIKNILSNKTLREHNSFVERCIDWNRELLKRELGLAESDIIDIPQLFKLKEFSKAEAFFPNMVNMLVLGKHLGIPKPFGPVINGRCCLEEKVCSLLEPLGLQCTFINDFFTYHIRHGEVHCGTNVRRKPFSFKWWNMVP
As to `N#CC1=C(N)C(C#N)(C#N)[C@H](c2ccsc2)[C@H]2COCC=C12`, the inhibition – broadly, the drop in the measured response relative to a control, in per cent – is -0.34% (inactive). For the compound `COC(=O)c1cc2c(N)c(C(=O)c3ccc(Cl)cc3)sc2nc1C(OC)OC`, the inhibition is 0.06% (inactive). Next, `Oc1ccc2ccccc2c1N=Nc1nccs1`: 2.91% (inactive); `OC1CSc2nc3ccccc3n2C1` (configuration not stated): -1.87% (inactive); `CCOC(=O)N1CCC(NC(=O)CCc2ccccc2)CC1`: 1.67% (inactive). Next, `CCCc1cc(=O)[nH]c(SCC(=O)c2cc(C)n(CCC)c2C)n1`: 1.34% (inactive).

Consider `O=C1c2oc3ccc(Br)cc3c(=O)c2C(c2cccc(F)c2)N1CCO` (configuration not stated), for which the inhibition was -4.97% (inactive). For the compound `Cc1ccc(S(=O)(=O)NC(=O)COc2ccccc2C)cc1`, the inhibition was -0.01% (inactive).

Turning to `COc1ccc(C(=O)Nc2ccc(C(=O)NCC3CCCO3)cc2)c(OC)c1OC` (configuration not stated), the inhibition is 2.07% (inactive). For `COC(=O)C1=C(C)NC(=S)NC1c1ccc(OCC(=O)N2CC(C)OC(C)C2)c(OC)c1` (configuration not stated), the inhibition was -1.31% (inactive). The same measure for `CNC(=S)NNC(=O)c1oc2nc(-c3ccccc3)cc(-c3ccco3)c2c1N`: 19.9% (active); for `O=C(O)C1=NN(c2c(F)c(F)cc(F)c2F)C(=O)CC1`: 0.4% (inactive); for `COc1cc2ccccc2cc1C(=O)Nc1ccc(N2CCOCC2)cc1`: 7.08% (inactive). As for `COc1cc(/C=C2/C(=O)NN(c3cccc(Cl)c3)C2=O)cc(Br)c1O`, the inhibition was -6.98% (inactive). `COC(=O)c1ccc(CN2CCCC(C(=O)Nc3cccc(-n4cnnn4)c3)C2)cc1` (configuration not stated): the inhibition was -3.14% (inactive). For `CCC(C(=O)OC)n1cnc2scc(-c3ccc(C)cc3)c2c1=O` (configuration not stated), the inhibition was 0.23% (inactive).

`CC(=O)n1c(C=Nc2ccccc2)c(O)c2ccccc21`: the inhibition was -8.69% (inactive). Take `O=C(N1CCOCC1)N(Cc1ccccc1)c1ccccn1`: the inhibition was -6.6% (inactive).

Turning to `CCOC(=O)c1csc(NC(=O)c2ccc(S(=O)(=O)N3CCCC3)cc2)n1`, the inhibition is -3.23% (inactive). Next, `CC1=NN(C(C)C)C(=O)C1`: -8.28% (inactive); `Cc1nc2ccc(NC(=O)C(F)(F)F)cc2o1`: 27.5% (active). For `N#C/C(=C(/O)Cc1cccc2ccccc12)c1nc2ccccc2s1`, the inhibition is -0.3% (inactive).

As to `CC(C)CNC(=O)CC(NCC(C)C)C(=O)O` (configuration not stated), the inhibition is -2.65% (inactive). `O=C(NCCSCc1ccccc1)c1ccc(Cl)c(S(=O)(=O)N2CCOCC2)c1`: the inhibition is 1.45% (inactive). The same measure for `O=C(NC(=S)Nc1cc(C(F)(F)F)ccc1N1CCOCC1)c1ccc(-c2cccc(Cl)c2)o1`: -0.46% (inactive); for `CCOc1ccc(N=C2NC(=O)S/C2=C\c2ccc(O)cc2)cc1`: -1.95% (inactive); for `COc1ccc(CCNC(=S)NC(=O)/C=C/c2ccc(C)cc2)cc1OC`: 0.57% (inactive). Regarding `Nc1cc(N)nc(SCc2cccc(F)c2)n1`, the inhibition is -6.07% (inactive). Take `CN1C(=O)c2cccc3c(N)ccc(c23)C1=O`: the inhibition was 24% (active). For `COc1cc(C(=O)N2C(=O)c3cccc(N)c3C2=O)cc(OC)c1OC`, the inhibition was -3.66% (inactive). Take `CC(=O)c1c(C)[nH]c(C(=O)COC(=O)CCOc2ccc(C)cc2)c1C`: the inhibition is -5.3% (inactive). Take `Cc1ccc(C)c(S(=O)(=O)N2CCCOC2CNC(=O)C(=O)NC2CCCCC2)c1` (configuration not stated): the inhibition is -5.07% (inactive). Consider `CC(C)CC(=O)NC(=S)Nc1ccc(F)cc1F`, for which the inhibition is -0.18% (inactive). `CCc1ccccc1NC(=S)Nc1cc(OC)c(NC(=O)C(C)C)cc1OC`: the inhibition was 41.1% (active). The same measure for `Cc1ccc2c(c1)N(C(=O)CCC(=O)NCc1cccnc1)CCO2`: -2.36% (inactive); for `Cc1nn(C)c(C)c1NS(=O)(=O)c1ccc(OC(F)(F)F)cc1`: -4.79% (inactive). With `COc1ncnc2c1N=C1CC(C)(C)CC(N)=C1S2`, the inhibition was 16.7% (active). Take `COc1ccc(S(=O)(=O)N2CCOCC2)cc1NC(=O)CSc1ncnc2ccccc12`: the inhibition was 18.5% (active).

As to `COc1ccc(N2CC(C(=O)NCCN3C(=O)S/C(=C\c4cccnc4)C3=O)CC2=O)c(OC)c1` (configuration not stated), the inhibition is 101% (active).

With `COc1ccc(N2CCN(C3CC(=O)N(c4ccc5c(c4)OCCO5)C3=O)CC2)cc1` (configuration not stated), the inhibition is -4.31% (inactive). As for `COc1cc(OC)cc(C(=O)Nc2ccc(-c3nc4ccccc4o3)c(O)c2)c1`, the inhibition was -9.35% (inactive). With `CCOc1ccc(S(=O)(=O)n2ccnc2)c2ccccc12`, the inhibition is 3.78% (inactive). As for `CC1(OC(=O)C2CCCC2)C(=O)C=C2C=C(c3ccc(C#N)cc3)OC=C2C1=O` (configuration not stated), the inhibition was 4.94% (inactive). Consider `COc1ccc(-c2cc(C(=O)NCCCN3CCOCC3)no2)cc1`, for which the inhibition was -1.77% (inactive). With `C#CCOCCOCCOCCNc1nc(N2CCN(C(=O)C([C@@H](C)O)n3cc([C@@H](N)CCCCN)nn3)CC2)nc(N2CCN(C(=O)[C@H](CCCCN)n3cc(CN)nn3)CC2)n1` (some centres not stated), the inhibition was 4.78% (inactive).

For the compound `Oc1ccc(N=Cc2sc3ccccc3c2Cl)cc1`, the inhibition was 19.9% (active). As to `O=C(NCCc1ccccc1Cl)C1CCC(=O)N(CCCc2ccccc2)C1` (configuration not stated), the inhibition is 1.05% (inactive). With `CC(=O)N(CN1C(=O)C2C3C=CC(C3)C2C1=O)c1cccc(Cl)c1` (configuration not stated), the inhibition is -2.02% (inactive).

Take `CC1CN(c2nc(-c3ccccc3)nnc2-c2ccccc2)CC(C)O1` (configuration not stated): the inhibition was -2.42% (inactive).

On to `O=C1CN(C(=O)CN2C(=O)NC3(CCCCC3)C2=O)c2ccccc2N1`, for which the inhibition was 1.47% (inactive). Consider `Cc1ccc(C(=O)CSc2nc3ccccc3c(=O)n2N)o1`, for which the inhibition was 28.9% (active). The same measure for `Cc1ccc(-n2[nH]c(C)c(/C=N/NC(=O)c3cccc([N+](=O)[O-])c3)c2=O)cc1C`: -0.65% (inactive); for `CC(=O)NS(=O)(=O)c1ccc(N/C(N)=N/c2nc(C)cc(C)n2)cc1`: -0.78% (inactive); for `COc1ccccc1CNC(=O)C1CCN(S(C)(=O)=O)CC1`: 3.16% (inactive). As to `CCc1ccc2c(c1)C1(NN=C(c3ccccc3)S1)C(=O)N2` (configuration not stated), the inhibition was -9.11% (inactive).

As for `CC1(OC(=O)CCc2ccccc2)C(=O)C=C2C=C(c3ccc(C#N)cc3)N(CCc3ccccn3)C=C2C1=O` (configuration not stated), the inhibition was -12.6% (inactive).

Turning to `CCC(CO)Oc1cc(NC(=O)c2cccc(F)c2)c2ncn(C(C)C)c2c1` (configuration not stated), the inhibition is 3.9% (inactive). With `COc1ccc(C(=O)NCc2ccccc2C)cc1S(=O)(=O)NC1CCCC1`, the inhibition is 1.48% (inactive). Regarding `O=C(NCC1CCCO1)c1cc2c([nH]c3ccccc32)c(-c2ccc(F)cc2)n1` (configuration not stated), the inhibition is 66.5% (active).

For the compound `CS/C(=C\C(=O)c1ccco1)Nc1ccccc1Cl`, the inhibition is 0.03% (inactive).

`Cc1ccn2cc(-c3nonc3C)cc2c1`: the inhibition was 15.3% (active).

Take `CC(C)CNC(=O)C(=O)Nc1ccc(N(C)C)cc1`: the inhibition is -0.08% (inactive).
